Compound activity as filed in PubChem BioAssay.
Only some compounds are listed: those with a hit (about 8.9% of all), similar ones and a draw of the others.
KB-3-1 tox: qHTS assay for MDR1-selective chemotherapeutics: Primary screen using the parental adenocarcinoma cell KB-3-1 | KB-3-1 viability, CellTiter-Glo ATP luminescence, 72 h | Potency, µM (doses to about 46.1 µM), usual class: cytotoxic | 1.4% of 400,000 active | AID 1347075, 2019; further: nearly all actives have a fitted effect of over 60% in size
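72 h, 37 °C compound treatment of KB-3-1 parental cells; CellTiter-Glo added, 10 min, luminescence read. Data corrected against DMSO-only plates and normalized before curve fitting.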
KB-V1 MDR tox: qHTS assay for MDR1-selective chemotherapeutics: Primary screen using the drug-selected MDR subline cells KB-V1. KB-V1 MDR cells viability, CellTiter-Glo, 72 h. Potency, µM (series often up to 46.1 µM), hits mostly cytotoxic. 3.4% of 400,000 active. AID 1347076, 2019; further: nearly all actives have a fitted effect of over 60% in size
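Compound-treated KB-V1 multidrug-resistant cells, 72 h, 37 degrees C; viability by CellTiter-Glo. Fitted qHTS curves give the values.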
DRD3 antagonist: qHTS of D3 Dopamine Receptor Antagonist: qHTS | D(3) dopamine receptor (Homo sapiens), P35462 | D3R cells, DiscoveRx beta-arrestin luminescence, antagonist mode; active compounds read low | max response, negative = inhibition, % | 2.5% of 360,000 active | AID 652054, 2013; in the data active means max response below about -50%; inconclusive means no clear call, values can overlap the other calls
Target sequence (P35462 whole entry, looked up): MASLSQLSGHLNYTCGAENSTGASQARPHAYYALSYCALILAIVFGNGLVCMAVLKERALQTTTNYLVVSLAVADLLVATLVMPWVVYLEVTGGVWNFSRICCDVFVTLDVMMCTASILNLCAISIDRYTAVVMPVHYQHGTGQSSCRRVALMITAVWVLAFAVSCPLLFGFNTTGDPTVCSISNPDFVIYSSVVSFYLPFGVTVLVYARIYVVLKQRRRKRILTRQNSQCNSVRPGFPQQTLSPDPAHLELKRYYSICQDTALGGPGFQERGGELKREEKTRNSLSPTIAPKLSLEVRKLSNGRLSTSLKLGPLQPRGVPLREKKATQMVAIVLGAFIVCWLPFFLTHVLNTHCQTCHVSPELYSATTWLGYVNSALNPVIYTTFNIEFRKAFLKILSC
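Cells plated overnight at 1500 cells/well, then exposed to library compounds with dopamine controls for 90 minutes at 37 degrees C. DiscoveRx reagent added for 30–60 minutes at room temperature; luminescence read, quantitative HTS format.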
D3 ag: qHTS of D3 Dopamine Receptor Agonist: qHTS | D(3) dopamine receptor (Homo sapiens), P35462 | D3R DiscoveRx beta-arrestin cells, luminescence, 90 min | max activation, % | 0.58% of 410,000 active | AID 652048, 2013; in the data active means max activation above about 30%
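Agonist mode: compounds and dopamine controls were applied to plated cells for 90 min at 37 degrees C after an overnight attachment at 1500 cells/well. Luminescent read-out followed 30 - 60 minutes at room temperature with DiscoveRx detection reagent.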
MCF10A rerep: A quantitative high throughput screen for small molecules that induce DNA re-replication in MCF 10a normal breast cells; Potency, µM (doses to about 46.1 µM), actives largely listed as activators; 2.9% of 350,000 active; MCF 10A DNA re-replication, Hoechst nuclear intensity, 48 h; further: nearly all actives have a fitted effect of over 50% in size
SW480 rereplic: A quantitative high throughput screen for small molecules that induce DNA re-replication in SW480 colon adenocarcinoma cells. Potency, µM (series often up to 46.1 µM), hits mostly activators. SW480 DNA re-replication, Hoechst DNA content imaging, 48 h. 1.8% of 340,000 active; further: nearly all actives have a fitted effect of over 55% in size
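Compounds, transferred as 23 nL by pin tool, were incubated with cells for 48 hr; DNA content per nucleus was then quantified by Hoechst staining and fluorescence plate imaging.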
Hits are given with their value; . = inactive; ? = inconclusive; / = no result shown; ! = not confirmed by another sample; [ ] = remark or other dose. Unless noted, the call rests on the fitted dose curve; in most records, active means well fitted curve in the direction sought with a large enough effect; inconclusive means small, poorly fitted or top-dose-only effect, or another doubt; inactive means no such curve, though single readings can be large; an effect the other way counts as inactive or inconclusive.

SMILES	KB-3-1 tox	KB-V1 MDR tox	DRD3 antagonist	D3 ag	MCF10A rerep	SW480 rereplic
O=C(c1ccc(CN2CCc3ccccc3C2)cc1)N1CCc2ccccc2C1	.	.	-76	.	.	.
COc1cc(Cn2c3ccc(NC(=O)NCc4ccc(F)cc4)cc3c(=O)n2C)ccc1F	9.2µM	.	.	.	/	/
CC(=O)Nc1ccc(NC(=O)c2cccc(Oc3ccccc3)c2)cc1	.	?	-51	.	.	.
Brc1ccc2c(c1)-c1ccccc1C1=NCCN12	?	10.3µM	.	.	/	/
CCCOc1ccc(CNC(=O)C(NS(=O)(=O)c2cccs2)C(C)C)cc1 (configuration not stated)	.	.	/	.	/	/
O=C(COc1ccccc1-c1ccccc1)NN=C1CCCC1	.	?	.	.	?	?
COc1cccc(C(=O)OCCN2CCOCC2)c1	.	?	.	.	.	.
Cn1c(=O)n(C)c2cc([N+](=O)[O-])c(N3CCN(C(=O)c4ccccc4Cl)CC3)cc21	23.1µM	16.4µM	.	.	.	.
Cc1ccc(CNC(=O)c2ccc([N+](=O)[O-])o2)cc1	?	?	.	.	?	?
CCOC(=O)c1noc2ncn(CC(=O)Nc3cccc(C(F)(F)F)c3)c(=O)c12	.	.	/	.	/	/
CCc1ccc(NC(=O)C2CCC(CNS(=O)(=O)c3cccs3)CC2)cc1 (configuration not stated)	.	.	/	.	/	/
O=C(Cn1cnc2c(cnn2-c2ccccc2)c1=O)N1CCOCC1	?	.	.	.	.	.
Cc1c(S(=O)(=O)N2CCN(c3cccc(C(F)(F)F)c3)CC2)c(=O)n(C)c(=O)n1C	.	.	.	.	.	.
CCOc1ccc(/C=C/C(=O)c2cc(Br)ccc(=O)c2O)cc1	?	10µM	.	.	9.2µM	?
COc1ccc(-c2nc(N)ncc2Oc2ccccc2Br)c(O)c1	.	.	.	.	?	.
CC(=O)c1c(C)[nH]c(C(=O)OCC(=O)NCC(C)C)c1C	.	?	.	.	.	.
COc1cc(C(=O)N2CCN(c3ccc([N+](=O)[O-])cc3)CC2)ccc1OCc1c(C)noc1C	.	?	.	.	.	.
COc1ccc(NC(=O)CN(C)CC(=O)NC2CCCCC2C)cc1 (configuration not stated)	.	18µM	.	.	.	.
COCCNC(=O)c1nn2c(C(F)(F)F)cc(-c3ccccc3)nc2c1Cl	.	.	.	.	.	.
Cc1cc(C(=O)CSc2nnc(-c3ccc(F)cc3)o2)c(C)n1CC1CCCO1 (configuration not stated)	.	?	.	.	.	.
CCOc1cc2sc(N3CCC(C(=O)Nc4ccccc4Cl)CC3)nc2cc1Br	.	.	/	.	/	/
COc1cc(/C=C/c2ccc3cccc(O)c3n2)ccc1O	?	.	-52	.	12µM	.
CC1=Nc2ccccc2/C1=C/c1sc(=N)n(-c2nccs2)c1O	7.3µM	.	-96	.	?	.[9.22 µM]
COc1cccc(C(=O)Nc2c(C(=O)c3ccc(F)cc3)oc3ccccc23)c1	.	.	/	.	/	/
COc1c(Br)cc(Br)cc1/C=N/NC(=O)c1cccnc1	16.4µM	.	-95.7	.	?	.
SMILES	KB-3-1 tox	KB-V1 MDR tox	DRD3 antagonist	D3 ag	MCF10A rerep	SW480 rereplic
Cc1ccc(C2NC(=O)c3c(sc(C)c3C)N2)c(O)c1 (configuration not stated)	.	.	.	.	?	20.6µM
COC(=O)Nc1nc(-c2ccccc2)c(C(=O)c2ccc(Cl)cc2)s1	1.03µM	0.581µM	?	.	1.03µM	1.3µM
Cc1ccc(N=Cc2c(C)[nH]n(-c3nc4ccccc4[nH]3)c2=O)cc1	8.2µM	6.51µM	.	.	.	.
CCOC(=O)c1ccc(NC(=O)c2nc[nH]c2C(=O)N[C@@H](Cc2ccccc2)C(=O)OC(C)(C)C)cc1	13µM	.	.	.	.	?
CCC(Sc1ccc2nnc(-c3ccc(F)cc3)n2n1)C(=O)OC (configuration not stated)	.	.	-75	.	.	.
CN1C(=S)SC(N(O)C(=O)Nc2ccc(Cl)c(Cl)c2)C1(C)C (configuration not stated)	?	18.4µM	.	.	?	.
COc1cccc(CNCc2cccn2-c2nnc(N3CCN(c4ccccc4)CC3)s2)c1	.	?	/	.	/	/
CN(C)c1cccc(C(=O)Nc2ccc(-c3nc4ccccc4s3)cc2)c1	.	.	/	.	/	/
COC(=O)c1cc(Cl)c(NC(=O)c2ccc(C(C)(C)C)cc2)cc1OC	.	.	.	70	9.2µM	.
O=C1CC(c2ccccc2)=Nc2ccc(Br)cc2N1	?	14.6µM	.	.	.	?
Cc1cc(C)c2c(CC(=O)NCCc3ccccc3)coc2c1	.	.	.	34	.	.
CCOC(=O)CN(C(=O)Cn1nnc(-c2ccc(OC)cc2)n1)C(C(=O)NC1CCCC1)c1ccc(F)cc1 (configuration not stated)	.	.	.	.	.	.
COC(=O)c1c(NC(=O)c2ccc(S(=O)(=O)N3CCCCC3C)cc2)sc2c1CCN(C(C)C)C2 (configuration not stated)	.	.	/	.	/	/
O=C(Nc1ccncc1)c1cccc2ccccc12	.	?	.	.	.	18µM
O=C(O)c1ccc(N=N/C(=N\Nc2ccc(C(=O)O)cc2)c2ccccc2)cc1	.	.	-53.2	.	.	.
O=C(NCCc1ccccc1)c1ccc(Cl)c([N+](=O)[O-])c1	.	.	.	.	.	.
CN(C)C(CNC(=O)c1cc(S(=O)(=O)N2CCOCC2)ccc1F)c1cccs1 (configuration not stated)	.	.	.	.	.	.
CCN1CCN(CCCNC(=O)c2cc3c(=O)n(C)c4ccccc4c3s2)CC1	.	.	/	.	/	/
COCCn1nnnc1C(c1cc2cccc(C)c2[nH]c1=O)N1CCN(c2ccccc2F)CC1 (configuration not stated)	.	.	-53.5	.	.	.
Cc1oc2ncn(CC(C)C)c(=O)c2c1C(=O)N1CCN(c2cccc(C(F)(F)F)c2)CC1	.	.	/	.	/	/
O=C(NCC1CCCO1)C1CCN(C2CCN(CCCC3CCCC3)CC2)CC1 (configuration not stated)	.	.	.	.	16µM	?
O=C(Cc1ccccc1)NCc1ccc(-n2cccc2)cc1	?	.	.	.	10.3µM	6.51µM
O=C(c1cc2ccccc2o1)c1nc2c(n1O)CCCCC2	.	.	-79	.	.	.
O=C(NNC(=O)c1cc(-c2ccccc2)nc2ccccc12)Nc1cccc(Cl)c1	.	?	.	.	12µM	.
CCOc1ccccc1NC(=O)C(OC(=O)c1ccccc1O)c1ccccc1 (configuration not stated)	.	12µM	.	.	.	.
NS(=O)(=O)c1ccc(N/N=C/c2cn(-c3ccccc3)nc2-c2cccs2)cc1	?	?	.	.	13µM	?
